Experimental data: paper PMC6919601, “Identification of Plasmodium dipeptidyl aminopeptidase allosteric inhibitors by high throughput screening” (PLoS ONE, 2019)
Out of some 110,000 compounds screened, about 230 (0.21%) showed an effect of 50% or more. This is one part of a sample in which strong results are shown more often than they occur.

biological target: DPAP1 (Plasmodium falciparum, UniProt Q8IIJ9); test: primary screen, percent inhibition; read by cleavage of a fluorogenic dipeptide substrate; higher = more effect of the substance; set-up: species or system P. falciparum D10 trophozoite lysates; single well
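Note: 30 min substrate incubation versus DMSO and 10 µM JCP410 controls.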

Sequence of DPAP1 (Q8IIJ9 whole entry, looked up): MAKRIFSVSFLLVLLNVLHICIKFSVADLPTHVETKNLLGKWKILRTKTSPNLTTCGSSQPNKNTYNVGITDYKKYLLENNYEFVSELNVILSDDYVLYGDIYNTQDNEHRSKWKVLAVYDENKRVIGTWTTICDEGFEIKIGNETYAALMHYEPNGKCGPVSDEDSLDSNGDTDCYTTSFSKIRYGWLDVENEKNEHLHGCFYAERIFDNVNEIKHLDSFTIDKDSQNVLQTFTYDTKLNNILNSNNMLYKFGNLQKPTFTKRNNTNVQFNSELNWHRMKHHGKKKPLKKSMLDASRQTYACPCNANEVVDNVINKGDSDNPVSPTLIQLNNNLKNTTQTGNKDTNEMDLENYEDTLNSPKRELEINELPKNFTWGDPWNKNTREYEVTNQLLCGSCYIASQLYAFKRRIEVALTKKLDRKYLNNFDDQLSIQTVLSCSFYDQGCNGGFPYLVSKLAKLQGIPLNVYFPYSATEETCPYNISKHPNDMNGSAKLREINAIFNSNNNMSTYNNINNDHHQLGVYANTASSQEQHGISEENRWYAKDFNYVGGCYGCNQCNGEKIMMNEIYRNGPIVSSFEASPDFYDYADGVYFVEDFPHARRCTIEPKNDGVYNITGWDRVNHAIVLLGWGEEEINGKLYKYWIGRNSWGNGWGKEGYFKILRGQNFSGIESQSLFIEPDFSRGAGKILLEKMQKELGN

Structure (SMILES) | % Inhibition @ 10 uM [%]
CCCCNC(=O)c1cc(-c2ccc(F)cc2)on1 | 4.5
CCOc1ccc(C2CC(=O)N3CN(C(C)c4ccccc4)CSC3=C2C#N)cc1 (stereo not drawn) | 53.1
Cc1ccc(C(C)C)c(Oc2nc3ccccn3c(=O)c2/C=C(\C#N)C(=O)NCc2ccccc2)c1 | -1.43
COc1ccc(C2N=C(NO)c3ccccc3N2)cc1 (stereo not drawn) | -0.424
CCOC(=O)N1CCN(C(=O)CSc2nc(-c3ccc(C)cc3)cn2-c2ccc(OC)cc2)CC1 | 77.3
O=C1c2cccc3cccc(c23)C(=O)N1O | 13.1
CC(C)C(=O)NC(c1ccc(Cl)cc1)c1ccc2cccnc2c1O (stereo not drawn) | -8.88
CCOc1ccc2c(=O)c(Oc3ccccc3)c(C(F)(F)F)oc2c1 | -4.21
COc1ccc(N(C(C)C(=O)Nc2ccc(C(C)C)cc2)S(C)(=O)=O)cc1 (stereo not drawn) | -1.57
OCCN(Cc1ccccc1)CC1CC=CCC1 (stereo not drawn) | 1.38
O=C1c2cccc3cccc(c23)C(=O)N1CCN1CCN(S(=O)(=O)c2ccc(Cl)cc2)CC1 | 5.97
COCCNC(=O)CCNS(=O)(=O)c1ccc(C)cc1 | -0.256
C=CCOc1ccc(C2c3c(oc4ccccc4c3=O)C(=O)N2c2nc(C)c(C(=O)OC)s2)cc1 (stereo not drawn) | 3.12
CC(C)CCNC(=O)c1noc2c1COc1ccccc1-2 | 88.5
Cc1ccc(-c2cc(C(F)F)n3ncc(C(=O)n4c(C)nc5ccccc54)c3n2)cc1 | 50
Cc1cc(C)c(C#N)c(SCc2ccccn2)n1 | 66.4
CN(Cc1ccccc1)C(=O)c1ccc(C(C)(C)C)cc1 | 8.01
N#Cc1c(C(F)(F)F)cc(-c2ccccc2)nc1SCc1nc(N)nc(N2CCOCC2)n1 | 5.18
Cc1ccc(C(=O)NCc2nnc(SCC(=O)Nc3nccs3)n2-c2ccccc2)cc1C | -4.97
CN(C)c1ccc(NC(=O)C23CC4CC(C2)CC(n2cnc(Cl)n2)(C4)C3)cc1 | -0.305
N#CC1=C2SCN(Cc3ccccc3)CN2C(=O)CC1c1cccs1 (stereo not drawn) | 40.5
CN1C(=O)c2ccccc2C(C(=O)NCCN2CCc3ccccc3C2)C1c1cn(C)c2ccccc12 (stereo not drawn) | -7.27
CCOC(=O)N1CCC(NS(=O)(=O)c2c(C)nc3scc(C)n3c2=O)CC1 | -8.17
CCOc1ccc(C(=O)CCNCCC(=O)O)cc1 | 44.5
Cn1nc(C(=O)NCc2cccnc2)c2c1-c1ccccc1SC2 | 36.1
CCn1c(C(=O)N2CCC(C(=O)NCCN(CC(C)C)CC(C)C)CC2)cc2sccc21 | -5.19
CCOc1ccc(C(=O)CCN(C)C)cc1 | -1.25

Structure (SMILES) | % Inhibition @ 10 uM [%]
c1ccc(-c2nc3c4cnn(-c5ccccc5)c4ncn3n2)cc1 | -6.09
Cc1ccc2oc(=O)c3cc(C(=O)Nc4cc(C)on4)sc3c2c1 | -0.646
COCCN(Cc1ccco1)C(=O)c1cc2c(Cl)nc3ccccc3c2s1 | 3.88
CCC(Oc1ccccc1)C(=O)Nc1ncccc1Cl (stereo not drawn) | -3.75
Cc1nnc2c(Oc3ccc(-c4ccccc4)cc3)nc3ccccc3n12 | -7.23
O=C1CC(c2ccccc2)NC(=O)N1 (stereo not drawn) | -2.86
COc1cc(CN2CCc3c([nH]c4ccccc34)C2)cc2c1OCO2 | -5.11
COc1ccc(C(=O)CCN(C)CC(=O)O)cc1 | 55.8
c1ccc(CC2CCN(Cc3ccco3)CC2)cc1 | -2.56
Cc1ccc(C(=O)NC2(C(F)(F)F)C(=O)Nc3c2c(=O)[nH]c(=O)n3-c2ccc(Cl)cc2)cc1 (stereo not drawn) | -3.39
CC(C)CCNC(=O)c1nnc(-c2ccccc2)o1 | -3.34
CCOC(=O)CSc1nc(N)c(C#N)c(CC)c1C#N | 20.6
CCCN(CCC)CCNC(=O)c1cn(C)c(=O)c2cc(OC)c(OC)cc12 | -2.49
Cc1cc(S(=O)(=O)N2CCC(n3c(O)nc4ccccc43)CC2)ccc1-n1cnnn1 | -0.671
CCCCn1c2ccc(C)cc2c2nnc(S)nc21 | 61
CC1(C)Cc2c(c(S)sc(=N)c2C#N)CO1 | 8.27
Oc1c2nc(S)nc-2cnn1-c1ccccc1 | 87.4
CC(=O)C1=C(C)OC(N)=C(C#N)C1c1ccccc1[N+](=O)[O-] (stereo not drawn) | -1.29
C=CCOc1ccc(C(=O)C2=C(O)C(=O)N(c3ccccn3)C2c2ccc(F)cc2)cc1 (stereo not drawn) | 2.86
COc1ccc(C2=N/C(=C\c3cccc(C(F)(F)F)c3)C(=O)O2)cc1OC | 6.11
Fc1ccccc1-n1cc(-c2ccccc2)nc1S | 45.3
COc1cc(OC)cc(C(=O)Nc2ccc3c(c2)oc2ccccc23)c1 | -4.91
CN(c1ccc(C(=O)Nc2ccc(F)cc2)cc1)S(=O)(=O)c1ccccc1 | -7.56
CC(C)CCOc1ccc(C(=O)CCNC(CC(C)C)C(=O)O)cc1 (stereo not drawn) | 30.1
CSC1=C(C#N)C(C)C2=C(O)CC(C)(C)CC2=N1 (stereo not drawn) | 2.76
Cc1c(CNC(=O)c2cc(-c3ccccc3)nc3ccc(Br)cc23)cnn1C | -2.9
CCOC(=O)N1CCC(NC(=O)Cc2cn(C)c3ccccc23)CC1 | -2.41

Structure (SMILES) | % Inhibition @ 10 uM [%]
CCc1c(C#N)c(N)nc(SCc2ccccc2)c1C#N | 42.7
Cc1cccc(CN2CCCC(O)C2)c1 (stereo not drawn) | -0.828
CC(C)c1ccc(/C=C2/NC(=O)NC2=O)cc1 | -1.25
COc1cc2c(cc1OC)C(C(=O)N1CCC(C)CC1)C(c1cccnc1)N(C)C2=O (stereo not drawn) | 1.83
Cc1cc(-c2ccco2)c(C#N)c(N)n1 | 1.38
OC(c1ccccc1)c1nc2ccccc2n1CCc1ccccc1 (stereo not drawn) | -2.92
CCC1(C)Cc2c(sc3nc(SCC(=O)c4ccccc4)nc(N)c23)CO1 (stereo not drawn) | 0.992
Cc1cc(C)c2c(=O)n(CC(=O)NCCc3ccc(Cl)cc3)sc2n1 | 15.6
Cc1cc(C(F)(F)F)nn1CC(=O)Nc1sc2c(c1C(N)=O)CCCCC2 | 54.5
COc1ccc(C(=O)N2CCN(CC(=O)N3CCOCC3)CC2)cc1 | 6.33
COc1ccc2nc3sc(C(=O)NCCC(C)C)cc3cc2c1 | -5.98
O=C(Nc1ccc(Br)cn1)c1cc2n(n1)C(C(F)(F)F)CC(c1ccccc1)N2 (stereo not drawn) | 50.4
CCOc1c(/C=C2/S/C(=N\c3ccccc3)N(C)C2=O)cccc1OC | 1.57
Cc1nc2scc(C)n2c(=O)c1S(=O)(=O)NC1CCN(Cc2ccccc2)CC1 | -3.32
O=C(c1ccc(Cl)cc1)N1CCN(CCN2C(=O)c3cccc4cccc(c34)C2=O)CC1 | -5.31
COc1cccc(C(=O)N2CCN(C(=O)CCC3CCCC3)CC2)c1 | 0.587
Cc1cc(C)c(C#N)c(SCc2ccccc2F)n1 | 40.7
O=C1C(S(=O)c2ccc(Cl)cc2)=C(O)c2cccc3cccc1c23 (stereo not drawn) | 77.5
CC(C)Cc1c(C#N)c(S)nc2c1CCCC2 | 90.5
O=C(CN1CCCC1)Nc1c2c(nc3ccccc13)N(c1ccccc1)CC2 | 0.144
Cc1nn(C)c(C)c1/C=C(/C(=O)C(C)C)n1cncn1 | 0.00706
c1ccc(CC2CCN(c3ncnc4sc5c(c34)CCCC5)CC2)cc1 | 2.92
CS(=O)(=O)N(CC(=O)Nc1ccc2c(c1)OCCO2)c1cccc(F)c1 | 69.8
CCOC(=O)c1c(C)nc(S)c(C#N)c1-c1ccccc1 | 57.1
O=C(CCc1nnc2n(CCc3ccccc3)c(=O)c3ccccc3n12)N1CCOCC1 | 0.981
Cc1cc(Br)ccc1OCC(=O)O/N=C(\N)c1cccnc1 | -6.94
CC1(C)OCCN1C(=O)C(=O)c1c[nH]c2ccccc12 | -2.68

Structure (SMILES) | % Inhibition @ 10 uM [%]
CCOC(=O)c1sc2nc(N3CCOCC3)c3c(c2c1N)CCCC3 | -2.87
CCCCOc1ccc(C2=NC(=O)/C(=C/c3cccc(OC)c3OC)O2)cc1 | 2.1
Cc1cc(-c2ccc(N)cc2)nc2ccc3ccccc3c12 | 52.7
COc1ccc(C(=O)N2c3ccccc3C(C)(c3ccccc3)CC2(C)C)cc1 (stereo not drawn) | -2
Cc1ccc(C2CC(=O)N3CN(CCc4ccccc4)CSC3=C2C#N)cc1 (stereo not drawn) | 64
O=C(NC1CCCC1)N(Cc1ccc2c(c1)OCO2)C1CCN(Cc2ccccc2)CC1 | -1.41
O=C(Nc1cccnc1)c1cc2n(n1)C(C(F)(F)F)CC(c1ccc(Br)cc1)N2 (stereo not drawn) | 2.99
Fc1ccc2[nH]c3nc(S)nnc3c2c1 | 56
C=C(C)Cn1c(=S)[nH]c2sc3c(c2c1=O)CCCC3 | 57.3
CSC1=C(C#N)C2(CCCC2)C(C#N)C(=O)N1 (stereo not drawn) | -0.239
CCOc1ccc(N2C(=O)C3C(C(C)=O)=NN(c4ccccc4Cl)C3C2=O)cc1 (stereo not drawn) | -0.0619
C(=C\c1ccccc1)/CN1CCN(CCc2ccccc2)CC1 | 1.74
O=S(=O)(c1ccccc1)N1CCN(c2ccccc2)CC1 | 5.09
Cc1cc(C)c2nc(N3CCCC(C(=O)N4CCCCCC4)C3)sc2c1 (stereo not drawn) | 1.8
COC(=O)/C(C#N)=C/c1c(Oc2cccc(C)c2C)nc2ccccn2c1=O | -5.1
COc1ccccc1CNC(=O)c1cccc(Br)c1 | -4.15
CC(=O)Nc1ccc(Oc2ccc(NC(C)=O)c(NC(C)=O)c2)cc1 | 70.7
CCOc1ccc(CCNC(=O)c2noc3c2COc2ccccc2-3)cc1OCC | 80.8
COc1ccc(Br)cc1C1CC(=O)N2CN(Cc3ccco3)CSC2=C1C#N (stereo not drawn) | 60.5
COc1ccc(/C=C(\C#N)C(N)=S)cc1 | -2.51
O=C(NCC1CCCO1)C1CCCN(S(=O)(=O)N2CCC3(CC2)OCCO3)C1 (stereo not drawn) | -1.67
O=C(Nc1ccc(F)c(Cl)c1)c1cc2nc(C(F)F)cc(C(F)F)n2n1 | -8.02
COCCCNC(=O)c1cnn2c(C(F)(F)F)cc(-c3cccs3)nc12 | -2.26
Cc1ccc2nc3c(O)n(C)cnc-3c2c1 | 5.06
